Holding throughout (experiment): HT-SELEX; 20 mM HEPES pH 7, 140 mM KCl, 5 mM NaCl, 1 mM K2HPO4, 2 mM MgSO4, 100 uM EGTA, ZnSO4, 0.1% Tween20; room temperature, 1 h; high values mean tight binding
What all share (conditions): protein: ivt; tags: eGFP (N-terminal); dsDNA, one strand shown

In one test the target is ZNF721 full-length (Homo sapiens, UniProt Q8TF20-2 1-923). In short, it runs like this: (§1)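 In HEPES/KCl low-stringency buffer with Tween20, a bead-immobilised tagged transcription factor (full-length or DNA-binding-domain fragment, from HEK293 lysate or cell-free extract) was incubated with a randomized 40-base DNA library for 1 h at room temperature. DNA retained after washing was heat-eluted, amplified by PCR over successive cycles and Illumina-sequenced, giving ~3 million 60 bp reads per sample. The reported binding signal, a relative k-mer count in those selected reads, rises with tighter binding.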
Sequence of ZNF721 full-length (Q8TF20 other isoform, or with tags, fused parts or gaps): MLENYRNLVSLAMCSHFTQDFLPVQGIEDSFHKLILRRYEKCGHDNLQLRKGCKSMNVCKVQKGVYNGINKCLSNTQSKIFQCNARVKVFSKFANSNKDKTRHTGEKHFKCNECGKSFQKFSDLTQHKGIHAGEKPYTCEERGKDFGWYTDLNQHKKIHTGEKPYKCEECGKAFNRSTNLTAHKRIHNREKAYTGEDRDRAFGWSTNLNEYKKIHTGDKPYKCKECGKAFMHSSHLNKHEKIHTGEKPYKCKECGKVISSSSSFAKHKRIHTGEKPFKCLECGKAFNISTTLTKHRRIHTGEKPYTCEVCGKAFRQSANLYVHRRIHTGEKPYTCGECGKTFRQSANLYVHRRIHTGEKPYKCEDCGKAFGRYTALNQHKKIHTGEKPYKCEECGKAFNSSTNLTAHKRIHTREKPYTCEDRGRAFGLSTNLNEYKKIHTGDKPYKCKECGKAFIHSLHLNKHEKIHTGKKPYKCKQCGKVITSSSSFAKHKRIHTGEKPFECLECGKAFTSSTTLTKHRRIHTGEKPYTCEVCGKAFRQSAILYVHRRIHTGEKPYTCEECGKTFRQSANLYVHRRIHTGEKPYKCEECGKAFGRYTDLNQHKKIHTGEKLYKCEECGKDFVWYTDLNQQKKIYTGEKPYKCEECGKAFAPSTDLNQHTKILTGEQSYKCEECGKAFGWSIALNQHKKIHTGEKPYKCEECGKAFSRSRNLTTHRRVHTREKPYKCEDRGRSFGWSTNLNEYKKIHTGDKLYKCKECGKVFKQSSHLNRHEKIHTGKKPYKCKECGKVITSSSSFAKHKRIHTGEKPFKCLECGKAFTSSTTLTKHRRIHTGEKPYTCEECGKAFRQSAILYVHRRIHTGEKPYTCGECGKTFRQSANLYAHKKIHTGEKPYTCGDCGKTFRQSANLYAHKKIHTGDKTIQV

Another test has as its target ZNF721 DBD1 (Homo sapiens, UniProt Q8TF20-2 29-461). In a few lines: as §1
For another test, the target named is ZNF721 DBD2 (Homo sapiens, UniProt Q8TF20-2 395-923). In short, it runs like this:
as §1

Sequence of ZNF721 DBD2 (Q8TF20 383-911): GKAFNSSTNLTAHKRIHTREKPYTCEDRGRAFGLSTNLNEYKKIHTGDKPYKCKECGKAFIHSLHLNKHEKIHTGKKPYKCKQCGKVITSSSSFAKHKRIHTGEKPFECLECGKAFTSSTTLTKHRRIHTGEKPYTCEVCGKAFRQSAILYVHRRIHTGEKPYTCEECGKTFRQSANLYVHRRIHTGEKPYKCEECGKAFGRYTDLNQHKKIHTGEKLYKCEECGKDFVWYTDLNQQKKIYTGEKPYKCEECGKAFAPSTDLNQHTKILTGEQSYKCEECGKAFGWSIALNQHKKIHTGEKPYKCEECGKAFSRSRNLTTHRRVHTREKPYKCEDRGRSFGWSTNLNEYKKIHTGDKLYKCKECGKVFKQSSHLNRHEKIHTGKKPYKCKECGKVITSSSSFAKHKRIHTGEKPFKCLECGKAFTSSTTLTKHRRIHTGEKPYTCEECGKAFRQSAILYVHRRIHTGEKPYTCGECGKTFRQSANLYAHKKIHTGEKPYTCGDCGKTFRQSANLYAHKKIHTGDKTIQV
Sequence of ZNF721 DBD1 (Q8TF20 17-449): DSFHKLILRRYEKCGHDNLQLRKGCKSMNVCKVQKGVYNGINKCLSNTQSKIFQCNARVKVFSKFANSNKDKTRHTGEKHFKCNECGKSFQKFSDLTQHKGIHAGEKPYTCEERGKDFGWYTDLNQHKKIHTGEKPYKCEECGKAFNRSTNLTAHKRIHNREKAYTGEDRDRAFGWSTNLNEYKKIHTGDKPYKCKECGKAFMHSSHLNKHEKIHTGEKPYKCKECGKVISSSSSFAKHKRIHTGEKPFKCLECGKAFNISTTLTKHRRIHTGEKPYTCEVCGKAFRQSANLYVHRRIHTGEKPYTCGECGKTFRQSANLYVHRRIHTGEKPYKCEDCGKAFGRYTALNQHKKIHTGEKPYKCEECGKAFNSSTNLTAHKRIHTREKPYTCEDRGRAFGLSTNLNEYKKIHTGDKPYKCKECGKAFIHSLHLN

In the case of AAAAGCTGCC, the binding signal turned out to be 0.103 relative 10-mer count in the test with ZNF721 full-length, 0.0372 relative 10-mer count in the test with ZNF721 DBD1 and 0.00108 relative 10-mer count in the test with ZNF721 DBD2.
On the same counts, the results for CGCCCCCCGC are 0.12 relative 10-mer count, 0.00472 relative 10-mer count and 0.00384 relative 10-mer count.
For the sequence AAAAAAGCGG, the binding signal turned out to be 0.11 relative 10-mer count with ZNF721 full-length, 0.0255 relative 10-mer count with ZNF721 DBD1 and 0.0279 relative 10-mer count in the test with ZNF721 DBD2.
In the same order, the values of ACCGAAAAAA are 0.104 relative 10-mer count, 0.00949 relative 10-mer count and 0.0485 relative 10-mer count.
In the same order, the values of CCGCCCCCCG are 0.128 relative 10-mer count, 0.0039 relative 10-mer count and 0.0024 relative 10-mer count.
In the same order, the values of CCACCCTCCA are 0.123 relative 10-mer count, 0.00587 relative 10-mer count and 0.00815 relative 10-mer count.
With CCACCCCATC, the binding signal with ZNF721 full-length amounted to 0.11 relative 10-mer count; with ZNF721 DBD1, 0.00509 relative 10-mer count; with ZNF721 DBD2 it was 0.00791 relative 10-mer count.
In the same order, the values of GCCACCCCCA are 0.107 relative 10-mer count, 0.00326 relative 10-mer count and 0.00216 relative 10-mer count.
In the same order, the values of CCCGCCCCCG are 0.13 relative 10-mer count, 0.00482 relative 10-mer count and 0.00144 relative 10-mer count.
On the same counts, the results for GCCTCCCCCC are 0.115 relative 10-mer count, 0.00518 relative 10-mer count and 0.00791 relative 10-mer count.
In the case of AGGTGGGTGG, the values for the binding signal with ZNF721 full-length, with ZNF721 DBD1 and with ZNF721 DBD2 were 0.149 relative 10-mer count, 0.00642 relative 10-mer count and 0.00443 relative 10-mer count, respectively.
In the same order, the values of CGCCCCCCAC are 0.156 relative 10-mer count, 0.00679 relative 10-mer count and 0.00407 relative 10-mer count.
In the same order, the values of CGTCCCCACC are 0.115 relative 10-mer count, 0.00541 relative 10-mer count and 0.00467 relative 10-mer count.
In the case of ACGAAAAAAA, the binding signal with ZNF721 full-length amounted to 0.107 relative 10-mer count; in the test with ZNF721 DBD1 it was 0.0146 relative 10-mer count; with ZNF721 DBD2, 0.0612 relative 10-mer count.
On to CCCATCCACC, for which the binding signal is 0.103 relative 10-mer count in the test with ZNF721 full-length, 0.00569 relative 10-mer count in the test with ZNF721 DBD1 and 0.00827 relative 10-mer count in the test with ZNF721 DBD2.
In the same order, the values of CAGCGTACCC are 0.239 relative 10-mer count, 0.00229 relative 10-mer count and 0.41 relative 10-mer count.
In the same order, the values of ACCTCCCCCC are 0.151 relative 10-mer count, 0.00578 relative 10-mer count and 0.00216 relative 10-mer count.
As for CACCCCATCC, the values for the binding signal with ZNF721 full-length, with ZNF721 DBD1 and in the test with ZNF721 DBD2 were 0.11 relative 10-mer count, 0.00372 relative 10-mer count and 0.00575 relative 10-mer count, respectively.
On the same counts, the results for CACCCCCAAC are 0.118 relative 10-mer count, 0.00514 relative 10-mer count and 0.0114 relative 10-mer count.
For the sequence CCACCCCCCG, the binding signal with ZNF721 full-length was 0.179 relative 10-mer count; with ZNF721 DBD1 it was 0.00628 relative 10-mer count; with ZNF721 DBD2, 0.0024 relative 10-mer count.
In the same order, the values of AGGTGGGGTG are 0.114 relative 10-mer count, 0.00532 relative 10-mer count and 0.00288 relative 10-mer count.
On the same counts, the results for CACGCCCACC are 0.123 relative 10-mer count, 0.00518 relative 10-mer count and 0.00947 relative 10-mer count.
In the same order, the values of AAAAAAAGCT are 0.472 relative 10-mer count, 0.169 relative 10-mer count and 0.00923 relative 10-mer count.
GCCCCAACCC: the results for the binding signal with ZNF721 full-length, in the test with ZNF721 DBD1 and with ZNF721 DBD2 were 0.105 relative 10-mer count, 0.00376 relative 10-mer count and 0.00168 relative 10-mer count, respectively.
Consider AAGCAGCATG, for which the binding signal with ZNF721 full-length amounted to 0.115 relative 10-mer count; with ZNF721 DBD1, 0.0017 relative 10-mer count; with ZNF721 DBD2 it was 0.137 relative 10-mer count.
On the same counts, the results for GCCCCCCCCA are 0.107 relative 10-mer count, 0.00261 relative 10-mer count and 0.00348 relative 10-mer count.
Consider AGGGGTGGTG, for which the binding signal with ZNF721 full-length was 0.139 relative 10-mer count; with ZNF721 DBD1 it was 0.00532 relative 10-mer count; with ZNF721 DBD2, 0.00407 relative 10-mer count.

These data come from article PMC13541613, “GHT-SELEX demonstrates unexpectedly high intrinsic sequence specificity and complex DNA binding of many human transcription factors”.
